# Experimental data taken from PubChem BioAssay AID743446 (Broad Institute, 2014).
# Measured potencies and affinities stand elsewhere. Unmarked numbers belong to inactive results. The rule behind the calls is not given here.
# Assay: viability loss in HEK293 cells – cell-based, plate reader, cherry-picked samples, cytotoxicity control, dose response (AID 743446)
# Conditions: stronger effect = lower value; at 26 µM unless noted
row,SMILES,max activity
1,Cc1ccc(C(=O)Nc2ccc3c(c2)OCCO3)cc1,17.1% [at 0.05 µM]
2,CCCCCc1ccc(-c2ccc(C(=O)O)cc2)nc1,34.4% [at 0.8 µM]
3,Cc1ccccc1S(=O)(=O)N1[C@H](C#N)[C@H](c2ccc(C#CC3CCCCC3)cc2)[C@H]1CO,29.2% [at 3 µM]
4,Cc1ccc(NC(=O)c2ncn(CC(=O)N3CCN(c4ccccn4)CC3)n2)cc1C,-13.4% [at 0.195 µM]
5,Cc1nc2c(OCCC3CCCCC3)cccn2c1N(C)C(=O)CCC1CCCC1,-22.5% [at 6 µM]
6,O=C1CC(c2ccc3c(c2)OCO3)Sc2nc3ccccc3n21 (stereo not drawn),-8.84% [at 0.38 µM]
7,C[C@H](CO)N1C[C@H](C)[C@H](CN(C)Cc2ccncc2)Oc2ncc(C#CCC3CCCCC3)cc2C1=O,18.1% [at 3 µM]
8,C[C@@H]1CN([C@H](C)CO)C(=O)c2cc(C#CCN(C)C)cnc2O[C@@H]1CN(C)C(=O)CN1CCOCC1,12.9% [at 0.195 µM]
9,CC(C)CCn1cnc2c(oc3nc4c(cc32)CCCC4)c1=O,-17.8%
10,Nc1nccc(-c2cc(-c3ccc(Cl)cc3Cl)no2)n1,47.2% [at 6 µM]
11,CC(C)c1ccc2c(c1)C(N1CCNCC1)Cc1ccc(F)cc1S2 (stereo not drawn),-119%
12,CC(C)(C)C(=O)Nc1ccc(NC(=O)c2ccco2)nc1,11.3% [at 0.38 µM]
13,O=C(c1ccc2c(c1)OCCO2)C1CCN(S(=O)(=O)c2ccc(F)cc2)CC1,25.1% [at 0.1 µM]
14,C[C@H](CO)N1C[C@H](C)[C@H](CN(C)C(=O)Nc2cccc3ccccc23)OCCCC[C@H](C)Oc2ccc(NC(=O)NC3CCCCC3)cc2C1=O,68.9%
15,CSc1ccc(NC(=O)Nc2cc(C)ccn2)cc1,12.9% [at 0.05 µM]
16,COc1ccc(OCC(=O)Nc2nccs2)cc1,15.2% [at 1.6 µM]
17,COc1ccc(N(CC(=O)NCc2cccs2)S(=O)(=O)c2ccc(C(C)=O)cc2)cc1,-10.6% [at 3 µM]
18,Nc1c(C(=O)Nc2cccc(C(=O)O)c2)sc2nc3c(cc12)CCCC3,-12.6% [at 0.1 µM]
19,O=c1c2c(nc3cc(-c4ccc(F)cc4)[nH]n13)CCCC2,-12.8%

row,SMILES,max activity
1,C[C@H](CO)N1C[C@H](C)[C@H](CN(C)S(=O)(=O)c2ccc(C(F)(F)F)cc2)OCc2ccccc2-c2c(n(C)c3ccccc23)C1=O,-10.7% [at 1.6 µM]
2,CC(=O)Nc1ccc(S(=O)(=O)c2ccnc3cc(Cl)ccc23)cc1,-26.3% [at 12 µM]
3,Cc1cc(C(=O)CSc2nnc3ccccn23)c(C)n1-c1ccccc1,-21.9%
4,COc1ccc(S(=O)(=O)N2CCN(C(=O)c3ccc(C)o3)CC2)cc1,29.4% [at 0.195 µM]
5,Cc1ccc2nc(-c3ccc(NC(=O)C4CCCO4)cc3)[nH]c2c1 (stereo not drawn),41.8%
6,Cc1ccc(Nc2nc(-c3ccccc3)cs2)nc1,-17.9% [at 0.05 µM]
7,Cc1ccc2nc(CSc3nc(C)ccc3C#N)[nH]c2c1,-29.6% [at 1.6 µM]
8,COCCn1c(C)cc(C(=O)CSc2nnnn2C2CCCC2)c1C,21%
9,c1ccc(-n2ncc3c(N4CCCCC4)ncnc32)cc1,-13.3% [at 3 µM]
10,C[C@H](CO)N1C[C@H](C)[C@H](CN(C)C(=O)Cc2ccccc2)OCCCC[C@H](C)Oc2ccc(NC(=O)Nc3ccc(C(F)(F)F)cc3)cc2C1=O,12.5% [at 3 µM]
11,O=C(CN1C(=O)c2ccccc2S1(=O)=O)c1ccccc1F,74.6%
12,COc1ccc(-n2cc(C(=O)c3ccccc3O)cn2)cc1,69.9% [at 3 µM]
13,COc1cc(NC(=O)c2cccc3c(-c4cnn(C)c4)coc23)cc(OC)c1OC,-34.1%
14,Cc1csc(NC(=O)c2cnc3ccccc3n2)n1,87.3%
15,Cc1ccc2nc(-c3ccc(N)cc3)sc2c1,21.7% [at 3 µM]
16,CC(C)Nc1ncnc2c1cnn2-c1ccc(Cl)cc1,60.9%
17,COc1cc(NC(=O)c2cccs2)c(C(=O)OCC(=O)c2cc(C)n(-c3ccccc3)c2C)cc1OC,17.2%
18,COc1ccc(C(=O)Nc2nnc(SCC(=O)NCc3ccco3)s2)c(OC)c1,15%
19,C[C@H](CO)N1C[C@H](C)[C@H](CN(C)C(=O)Nc2ccc3c(c2)OCO3)OCCCC[C@H](C)Oc2ccc(NC(=O)NC3CCCCC3)cc2C1=O,-16.6%
